Broadly, the AC50 is the midpoint of the concentration-response curve, whichever way the signal moves.

“And” between values parts separate entries of the source, which are not always exact repeats. Equal values may be shown once. Results filed as inconclusive are left out. More than one record can exist for a structure, and the calls need not agree. The source made the active and inactive calls. Rule for the calls, unless noted: active = hit-call score of the fitted dose curve at least 0.9, where 1 is the maximum; inconclusive = response in the unintended direction; inactive = score below 0.9.

Assay [1] in a line: Tanguay_ZF_120hpf_TR_legacy: (Legacy) Oregon State University Tanguay Lab 120 Hour Post-fertilization zebrafish Assay for Touch Response (AID 2283667). In short, it runs like this:
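Tropical 5D wild-type zebrafish embryos statically exposed to 120 hpf at 28°C, sealed and dark-covered, 0.64% DMSO final; touch response scored as present/absent by brightfield microscopy at 120 hpf. Trimethyltin chloride 5 uM positive control; dead embryos not scored.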

Read-out in assay [2]: Cytochrome P450 (CYP24A1_1), CYP24A1 (gene 1591)
Nature of the assay: LTEA_HepaRG_CYP24A1_1: Life Technologies and Expression Analysis (LTEA) Assay for Cytochrome P450 (CYP24A1_1) using HepaRG (AID 2283671; active = hit-call score of the fitted dose curve at least 0.9, where 1 is the maximum; inactive = score below 0.9). The conditions noted are these: mRNA level, 48 h; actives raise or lower the signal. In short, it runs like this:
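Differentiated human HepaRG cells in serum-free induction medium, exposed 48 h in duplicate to eight half-log concentrations from 100 uM top, 0.5% DMSO. Transcript measured by TaqMan qRT-PCR, normalised to ACTB, GAPDH, POLR2A; bidirectional fitting versus DMSO.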

Assay [3] in a line: CCTE_Padilla_ZF_144hpf_TERATOSCORE: (Legacy) CCTE's 144 Hour Post-fertilization zebrafish Assay Teratoscore, Padilla Lab (AID 2283679; active = hit-call score of the fitted dose curve at least 0.9, where 1 is the maximum; inactive = score below 0.9;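 for AC50: zebrafish embryos with chorions exposed by immersion from 6-8 hpf to 5 dpf with daily renewal; teratogenicity score from eye scoring of death hatching and malformations at 144 hpf; higher score means more developmental defects relative to DMSO baseline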). In short, it runs like this:
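Larvae scored by eye at 144 hpf for death, hatching and malformations after a day in clean Hanks'. Before that, daily-renewed exposure at 80 uM (0.4% DMSO, 26C) from roughly 6-8 hpf through 5 dpf, 4 embryos per chemical.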

The nature of assay [4]: Tanguay_ZF_120hpf_ActivityScore_legacy: (Legacy) Oregon State University Tanguay Lab 120 Hour Post-fertilization zebrafish Assay Score for Activity (AID 2283742).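 For AC50: dechorionated Tropical 5D wild-type zebrafish embryos held singly per well; static exposure from 6 hpf until 120 hpf at 28 °C.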 The method, boiled down: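 Dechorionated Tropical 5D embryos, one per well from 6 hpf, statically exposed to 120 hpf at 28 °C in 0.64% DMSO. Mortality and malformations scored binary by brightfield microscopy; activity score combines 18 endpoints, fitted positively versus DMSO.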

Assay [5] has as its system Thyroperoxidase (TPO), gene 54314. Kind of assay: CCTE_Simmons_AUR_rTPO: CCTE's Amplex UltraRed Assay for Thyroperoxidase (TPO) Inhibition, Simmons Lab (AID 2283662).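 For AC50: potency for loss of signal meaning inhibition of peroxidase activity.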 The method, boiled down: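 Rat thyroid microsomes (5 ug protein) with 25 uM Amplex UltraRed and 300 uM H2O2 in 200 mM phosphate buffer, 30 min at 37C in dark; fluorescence 544/590 nm. Eight concentrations, 5 nM–87.5 uM final, 0.5% DMSO, triplicate biological replicates.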

The nature of assay [6]: CCTE_Simmons_CellTiterGLO_HEK293T: Viability Assessment in CCTE's Assays for Thyroperoxidase (TPO) Inhibition, Simmons Lab (AID 2283665).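 For AC50: cells exposed to compound for 24 h before readout; actives reduce ATP signal below DMSO vehicle meaning cytotoxicity.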 In short, it runs like this:
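HEK293T cells in DMEM with 1% FBS, dosed 24 h at 37C with 8 concentrations, 5 nM–87.5 uM final, 0.5% DMSO. ATP measured by CellTiter Glo luminescence; loss of signal vs DMSO, three biological replicates.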

Assay [7] can be described thus: STM_H9_OrnCyssISnorm_ratio: Stemina devTOX quickPredict H9 human embryonic stem cell (hESC)-based Assay for Ornithine (ORN):Cystine (CYSS) Ratio (AID 2283714). In short, it runs like this:
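Undifferentiated H9 hESCs exposed 72 h, media and compound replaced every 24 h; final 24-h conditioned media deproteinized and analysed by UPLC-HRMS against C13 spike-ins. Value is the internal-standard-normalized ORN/CYSS ratio versus 0.1% DMSO.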

Assay [8] is described as follows: STM_H9_OrnithineISnorm_perc: Stemina devTOX quickPredict H9 human embryonic stem cell (hESC)-based Assay for Ornithine (ORN) Metabolite Biomarker, Normalized (AID 2283712; active = hit-call score of the fitted dose curve at least 0.9, where 1 is the maximum; inactive = score below 0.9;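 note: ornithine released into spent medium during last day measured by mass spectrometry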). In short, it runs like this:
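Undifferentiated H9 hESCs exposed 72 h with daily media and compound renewal; final 24-h conditioned medium analysed by UPLC-HRMS. Ornithine peak area normalised to spiked C13 standard and to median 0.1% DMSO control; viability by CellTiter-Fluor.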

Assay [9] is described as follows: STM_H9_CystineISnorm_perc: Stemina devTOX quickPredict H9 human embryonic stem cell (hESC)-based Assay for Cystine (CYSS) Metabolite Biomarker, Normalized (AID 2283713; active = hit-call score of the fitted dose curve at least 0.9, where 1 is the maximum; inactive = score below 0.9). In short, it runs like this: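 Undifferentiated H9 hESCs exposed 72 h, compound and media replaced every 24 h; final 24-h media analysed by UPLC-HRMS. Cystine normalized to C13 spike-in standard and median 0.1% DMSO control.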

Assay [10] is described as follows: CEETOX_H295R_MTT_cell_viability: Viability Assessment in the CeeTox HT-H295R MTT Assay (AID 2283718; active = hit-call score of the fitted dose curve at least 0.9, where 1 is the maximum; inactive = score below 0.9;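 for AC50: curve fitted both ways so AC50 may mark viability loss or gain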). The method, boiled down: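 Human H295R adrenal cells, prestimulated 48 h with 10 uM forskolin, were exposed 48 h to chemicals in 0.1% DMSO. Viability was measured in the same wells by MTT (0.5 mg/ml, 4 h, 37 C), absorbance 570/650 nm, as percent of controls.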

With `NC(=O)O`, the compound was called inactive in [1], in [2], in assay [3] and in [4].
For `CC(C)(c1ccccc1)c1ccc(O)c(C(C)(C)c2ccccc2)c1`, the AC50 in assay [5] was 19.6 µM (active); in [6], 5.35 µM (active); in assay [3] it was 4.58 µM (active). The call in [1] and in assay [4] was inactive.
Take `CC(C)(c1ccc(OCC2CO2)cc1)c1ccc(OCC2CO2)cc1` (configuration not stated): the AC50 in assay [5] is 43.5 µM (active); in assay [6], 83.7 µM (active). The result in assay [7] was inactive.
In the case of `CC(C)(C)CC(C)(C)c1ccc(O)cc1`, the AC50 is 11.6 µM (active) in [5], 9.53 µM (active) in assay [6] and 4.55 µM (active) in [3]. Also, the outcome in assay [1] and in assay [4] was inactive.
For the compound `OCc1ccco1`, the AC50 in [5] is 28.5 µM (active). For the same compound, the call in assay [6] was inactive.
As to `CC1(C)Cc2cccc(O)c2O1`, the concentration at half-maximal activity (AC50) in assay [5] was 12.2 µM (active).
On to `CC(C)(C)c1cc(O)ccc1O`, for which the AC50 in assay [5] was 1.84 µM (active) [middle of 5 runs]; in assay [6] it was 85.6 µM (active) and 25.9 µM (active) and 27.6 µM (active); in assay [3] it was 14.4 µM (active); in assay [4], 16.8 µM (active). Besides, the call in [6], in assay [1], in [8], in [9] and in assay [7] was inactive.
As to `CC1(C)CCC(Cc2ccc(Cl)cc2)C1(O)Cn1cncn1` (configuration not stated), the compound was classed as inactive in assay [5] and in assay [10]. In addition, the AC50 in [6] was 89 µM (active).
As for `CCOP(=S)(OCC)Oc1nc(Cl)c(Cl)cc1Cl`, the AC50 in assay [5] was 10.4 µM (active); in assay [6], 17.9 µM (active); in [3] it was 4.72 µM (active); in assay [10], 93.2 µM (active). Besides, the call in [1] and in assay [4] was inactive.
Consider `CC(C)c1cccc(C(C)C)c1O`, for which the results for the AC50 in [5] and in [6] were 10.3 µM (active) and 84.6 µM (active), respectively.
As to `CCCCCCCCc1ccc(O)cc1`, the AC50 in assay [5] was 6.82 µM (active); in assay [6], 22.6 µM (active); in [3], 5.21 µM (active). Moreover, the result in assay [1] and in assay [4] was inactive.
For the compound `CCOP(=S)(OCC)SCSP(=S)(OCC)OCC`, the values for the AC50 in assay [5], in assay [6] and in [3] were 9.6 µM (active), 46.6 µM (active) and 5.5 µM (active), respectively. For the same compound, the call in assay [1], in assay [10] and in [4] was inactive.
With `COP(=S)(OC)Oc1ccc(Sc2ccc(OP(=S)(OC)OC)cc2)cc1`, the half-maximal activity concentration (AC50) in assay [5] is 11.6 µM (active).
`Clc1ccc(C2(Cn3cncn3)CC(Br)CO2)c(Cl)c1` (configuration not stated): in assay [5], the compound was called inactive. The AC50 in [6] was 95.2 µM (active).
As for `O=C(O)C(F)(F)C(F)(F)C(F)(F)C(F)(F)C(F)(F)C(F)(F)F`, the AC50 in assay [5] was 16.5 µM (active). Also, the result in assay [5], in assay [1] and in [4] was inactive.
On to `Clc1ccc(COC(Cn2ccnc2)c2ccc(Cl)cc2Cl)cc1` (configuration not stated), for which the AC50 in assay [5] was 43.8 µM (active); in assay [6], 22.4 µM (active).
Turning to `NNC(=S)NN`, the AC50 in assay [5] is 0.205 µM (active). In addition, the compound was classed as inactive in assay [6] and in [10].
Regarding `Cc1ccccc1N`, in assay [5], the AC50 is 2.19 µM (active) and 2.51 µM (active). In addition, the call in assay [6], in assay [1] and in assay [4] was inactive.
Regarding `CCC(C)(C)c1ccc(O)c(C(C)(C)CC)c1`, the AC50 in [5] is 4.15 µM (active); in [6], 0.847 µM (active); in [3], 4.87 µM (active) and 4.82 µM (active). The compound was classed as inactive in [1] and in assay [4].
With `CCOC(=O)Nc1cccc(OC(=O)Nc2ccccc2)c1`, the values for the AC50 in assay [5] and in assay [6] were 1.38 µM (active) and 16.6 µM (active), respectively.
For `Cc1ccc2ccccc2c1C` the same measures were 34.3 µM (active) and 17.4 µM (active).
Consider `COP(=O)(OC)O/C(=C\Cl)c1cc(Cl)c(Cl)cc1Cl`, for which the AC50 is 48.3 µM (active) in [5] and 25 µM (active) in assay [6]. In addition, the call in assay [10] was inactive.
On to `C[C@H]1CCCC(=O)CCC/C=C/c2cc(O)cc(O)c2C(=O)O1`, for which the AC50 was 3.47 µM (active) in assay [5], 89.2 µM (active) in [6] and 69.8 µM (active) in assay [10].
`O=C(O)C(F)(F)C(F)(F)C(F)(F)C(F)(F)C(F)(F)C(F)(F)C(F)(F)C(F)(F)C(F)(F)C(F)(F)F`: the compound was called inactive in assay [1], in [2] and in [4]. Also, the AC50 in assay [3] was 8.02 µM (active).
Take `CC12CC1(C)C(=O)N(c1cc(Cl)cc(Cl)c1)C2=O` (configuration not stated): the outcome in assay [5], in assay [6], in [1], in [3], in [10] and in assay [4] was inactive. In addition, the AC50 in [8] is 61 µM (active); in [9], 50 µM (active); in assay [7], 50 µM (active).
Consider `O=C(O)C(Cl)(Cl)Cl`, for which the compound was classed as inactive in assay [5], in assay [6], in [1], in assay [3], in assay [8] and in [9]. Moreover, the call in assay [4] was inactive.

The values above are taken from PubChem BioAssay (EPA / NIEHS).
